# Several values for one entry are separate records, joined by “and”; a condition that tells them apart may be missing. Equal values may be shown once. The whole screen tested about 5,500 compounds, of which about 2,000 (36%) were called active. Inconclusive results (about 18%) are left out. Some of the results follow. A number with no mark means an inactive call. Rule as the data show it: active = normalized growth mostly below about 0.91 (no sharp cut-off); inconclusive = no clear call, values can overlap the other calls; inactive = mostly above about 0.92.
# Assay: chemical genetic growth profiling, strain panel (AID 1159580);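 also: tested at 20 µM; growth read once vehicle control cultures reached saturation at 30 °C; 1 = growth at the plate median or of vehicle wells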
# Details: growth OD
smiles,measurement,setting,value
O=S(=O)(N/N=C\c1ccc(Cl)cc1)c1ccc(-c2ccccn2)s1,normalized growth,"S. cerevisiae deletion strains, locus YAL013W, strain DEP1, stronger effect = lower value",0.973
same,normalized growth,"S. cerevisiae deletion strains, locus YAR019C, strain CDC15, stronger effect = lower value",0.993
same,normalized growth,"S. cerevisiae deletion strains, locus YBL105C, strain PKC1, stronger effect = lower value",0.981
same,normalized growth,"S. cerevisiae deletion strains, locus YBR135W, strain CKS1, stronger effect = lower value",0.98
same,normalized growth,"S. cerevisiae deletion strains, locus YBR136W, strain MEC1, stronger effect = lower value",0.982
same,normalized growth,"S. cerevisiae deletion strains, locus YBR160W, strain CDC28, stronger effect = lower value",0.969
same,normalized growth,"S. cerevisiae deletion strains, locus YBR229C, strain ROT2, stronger effect = lower value",0.994
same,normalized growth,"S. cerevisiae deletion strains, locus YDL017W, strain CDC7, stronger effect = lower value",0.978
same,normalized growth,"S. cerevisiae deletion strains, locus YDL028C, strain MPS1, stronger effect = lower value",0.969
same,normalized growth,"S. cerevisiae deletion strains, locus YDL101C, strain DUN1, stronger effect = lower value",0.979 and 0.977
same,normalized growth,"S. cerevisiae deletion strains, locus YDL108W, strain KIN28, stronger effect = lower value",0.976
same,normalized growth,"S. cerevisiae deletion strains, locus YDL132W, strain cdc53, stronger effect = lower value",0.975
same,normalized growth,"S. cerevisiae deletion strains, locus YDL134C, strain PPH21, stronger effect = lower value",0.931
same,normalized growth,"S. cerevisiae deletion strains, locus YDL214C, strain PRR2, stronger effect = lower value",0.98
same,normalized growth,"S. cerevisiae deletion strains, locus YDR052C, strain DBF4, stronger effect = lower value",0.97
same,normalized growth,"S. cerevisiae deletion strains, locus YDR054C, strain cdc34, stronger effect = lower value",0.979
same,normalized growth,"S. cerevisiae deletion strains, locus YDR150W, strain NUM1, stronger effect = lower value",0.976
same,normalized growth,"S. cerevisiae deletion strains, locus YDR226W, strain ADK1, stronger effect = lower value",0.988
same,normalized growth,"S. cerevisiae deletion strains, locus YDR477W, strain SNF1, stronger effect = lower value",0.958
same,normalized growth,"S. cerevisiae deletion strains, locus YEL061C, strain CIN8, stronger effect = lower value",0.935
same,normalized growth,"S. cerevisiae deletion strains, locus YER123W, strain YCK3, stronger effect = lower value",0.96
same,normalized growth,"S. cerevisiae deletion strains, locus YER133W, strain GLC7, stronger effect = lower value",0.99
same,normalized growth,"S. cerevisiae deletion strains, locus YFL009W, strain cdc4, stronger effect = lower value",0.974
same,normalized growth,"S. cerevisiae deletion strains, locus YFL029C, strain CAK1, stronger effect = lower value",0.994
same,normalized growth,"S. cerevisiae deletion strains, locus YFR003C, strain YPI1, stronger effect = lower value",0.976
same,normalized growth,"S. cerevisiae deletion strains, locus YFR019W, strain FAB1, stronger effect = lower value",0.976
same,normalized growth,"S. cerevisiae deletion strains, locus YFR028C, strain CDC14, stronger effect = lower value",0.973
same,normalized growth,"S. cerevisiae deletion strains, locus YGR040W, strain KSS1, stronger effect = lower value",0.96
same,normalized growth,"S. cerevisiae deletion strains, locus YGR052W, strain FMP48, stronger effect = lower value",0.947
same,normalized growth,"S. cerevisiae deletion strains, locus YGR078C, strain PAC10, stronger effect = lower value",0.975
same,normalized growth,"S. cerevisiae deletion strains, locus YGR092W, strain DBF2, stronger effect = lower value",0.942
same,normalized growth,"S. cerevisiae deletion strains, locus YHR030C, strain SLT2, stronger effect = lower value",0.797 and 1.04
same,normalized growth,"S. cerevisiae deletion strains, locus YHR079C, strain IRE1, stronger effect = lower value",1.07
same,normalized growth,"S. cerevisiae deletion strains, locus YHR082C, strain KSP1, stronger effect = lower value",1.02
same,normalized growth,"S. cerevisiae deletion strains, locus YHR087W, strain rtc3, stronger effect = lower value",0.998
same,normalized growth,"S. cerevisiae deletion strains, locus YHR205W, strain SCH9, stronger effect = lower value",0.983
same,normalized growth,"S. cerevisiae deletion strains, locus YIL147C, strain SLN1, stronger effect = lower value",0.975
same,normalized growth,"S. cerevisiae deletion strains, locus YJL095W, strain BCK1, stronger effect = lower value",0.961
same,normalized growth,"S. cerevisiae deletion strains, locus YJL128C, strain PBS2, stronger effect = lower value",0.946
same,normalized growth,"S. cerevisiae deletion strains, locus YJL157C, strain FAR1, stronger effect = lower value",0.98
same,normalized growth,"S. cerevisiae deletion strains, locus YJL187C, strain SWE1, stronger effect = lower value",1.02
same,normalized growth,"S. cerevisiae deletion strains, locus YJR016C, strain ILV3, stronger effect = lower value",0.976
same,normalized growth,"S. cerevisiae deletion strains, locus YJR043C, strain POL32, stronger effect = lower value",0.947
same,normalized growth,"S. cerevisiae deletion strains, locus YJR066W, strain TOR1 (second series), stronger effect = lower value",0.996
same,normalized growth,"S. cerevisiae deletion strains, locus YJR066W, strain TOR1, stronger effect = lower value",1.05
same,normalized growth,"S. cerevisiae deletion strains, locus YJR075W, strain HOC1, stronger effect = lower value",0.988
same,normalized growth,"S. cerevisiae deletion strains, locus YKL048C, strain ELM1, stronger effect = lower value",0.959
same,normalized growth,"S. cerevisiae deletion strains, locus YKL067W, strain YNK1, stronger effect = lower value",0.976
same,normalized growth,"S. cerevisiae deletion strains, locus YKL101W, strain HSL1, stronger effect = lower value",0.949
same,normalized growth,"S. cerevisiae deletion strains, locus YKL190W, strain CNB1, stronger effect = lower value",0.924 (active)
same,normalized growth,"S. cerevisiae deletion strains, locus YKL193C, strain SDS22, stronger effect = lower value",0.977
same,normalized growth,"S. cerevisiae deletion strains, locus YKL203C, strain TOR2, stronger effect = lower value",1.04
same,normalized growth,"S. cerevisiae deletion strains, locus YLR039C, strain RIC1, stronger effect = lower value",0.465 (active)
same,normalized growth,"S. cerevisiae deletion strains, locus YLR058C, strain SHM2 (second series), stronger effect = lower value",0.996
same,normalized growth,"S. cerevisiae deletion strains, locus YLR085C, strain ARP6, stronger effect = lower value",0.912
same,normalized growth,"S. cerevisiae deletion strains, locus YLR113W, strain HOG1, stronger effect = lower value",0.888
same,normalized growth,"S. cerevisiae deletion strains, locus YLR133W, strain CKI1, stronger effect = lower value",0.967
same,normalized growth,"S. cerevisiae deletion strains, locus YLR262C, strain YPT6, stronger effect = lower value",0.427 (active)
same,normalized growth,"S. cerevisiae deletion strains, locus YLR403W, strain SFP1, stronger effect = lower value",0.95
same,normalized growth,"S. cerevisiae deletion strains, locus YML070W, strain DAK1, stronger effect = lower value",0.938
same,normalized growth,"S. cerevisiae deletion strains, locus YML094W, strain GIM5, stronger effect = lower value",0.95
same,normalized growth,"S. cerevisiae deletion strains, locus YMR001C, strain CDC5, stronger effect = lower value",0.99
same,normalized growth,"S. cerevisiae deletion strains, locus YMR205C, strain PFK2 (second series), stronger effect = lower value",0.969
same,normalized growth,"S. cerevisiae deletion strains, locus YMR219W, strain ESC1, stronger effect = lower value",0.998
same,normalized growth,"S. cerevisiae deletion strains, locus YMR263W, strain SAP30, stronger effect = lower value",0.976
same,normalized growth,"S. cerevisiae deletion strains, locus YMR277W, strain FCP1, stronger effect = lower value",0.978
same,normalized growth,"S. cerevisiae deletion strains, locus YMR307W, strain GAS1, stronger effect = lower value",0.712
same,normalized growth,"S. cerevisiae deletion strains, locus YNL006W, strain LST8, stronger effect = lower value",0.994
same,normalized growth,"S. cerevisiae deletion strains, locus YNL020C, strain ARK1, stronger effect = lower value",0.953
same,normalized growth,"S. cerevisiae deletion strains, locus YNL128W, strain TEP1, stronger effect = lower value",0.975
same,normalized growth,"S. cerevisiae deletion strains, locus YNL153C, strain GIM3, stronger effect = lower value",0.976
same,normalized growth,"S. cerevisiae deletion strains, locus YNL161W, strain CBK1, stronger effect = lower value",0.986
same,normalized growth,"S. cerevisiae deletion strains, locus YNL183C, strain NPR1, stronger effect = lower value",0.967
same,normalized growth,"S. cerevisiae deletion strains, locus YNL207W, strain RIO2, stronger effect = lower value",0.977
same,normalized growth,"S. cerevisiae deletion strains, locus YNL222W, strain SSU72, stronger effect = lower value",0.978
same,normalized growth,"S. cerevisiae deletion strains, locus YNL298W, strain CLA4 (second series), stronger effect = lower value",0.826 (active)
same,normalized growth,"S. cerevisiae deletion strains, locus YNL307C, strain MCK1 (second series), stronger effect = lower value",0.969
same,normalized growth,"S. cerevisiae deletion strains, locus YNL322C, strain KRE1, stronger effect = lower value",1
same,normalized growth,"S. cerevisiae deletion strains, locus YNR030W, strain Alg12, stronger effect = lower value",0.856 (active)
same,normalized growth,"S. cerevisiae deletion strains, locus YOL006C, strain TOP1, stronger effect = lower value",0.838
same,normalized growth,"S. cerevisiae deletion strains, locus YOL078W, strain AVO1, stronger effect = lower value",0.963
same,normalized growth,"S. cerevisiae deletion strains, locus YOL136C, strain PFK27, stronger effect = lower value",0.94
same,normalized growth,"S. cerevisiae deletion strains, locus YOR061W, strain CKA2, stronger effect = lower value",0.966
same,normalized growth,"S. cerevisiae deletion strains, locus YOR119C, strain RIO1, stronger effect = lower value",1.01
same,normalized growth,"S. cerevisiae deletion strains, locus YOR231W, strain MKK1, stronger effect = lower value",0.945
same,normalized growth,"S. cerevisiae deletion strains, locus YOR329C, strain SCD5, stronger effect = lower value",0.984
same,normalized growth,"S. cerevisiae deletion strains, locus YPL031C, strain PHO85, stronger effect = lower value",0.969
same,normalized growth,"S. cerevisiae deletion strains, locus YPL055C, strain LGE1, stronger effect = lower value",1.1
same,normalized growth,"S. cerevisiae deletion strains, locus YPL153C, strain RAD53, stronger effect = lower value",0.963
same,normalized growth,"S. cerevisiae deletion strains, locus YPL204W, strain HRR25, stronger effect = lower value",0.951
same,normalized growth,"S. cerevisiae deletion strains, locus YPL209C, strain IPL1, stronger effect = lower value",0.974
same,normalized growth,"S. cerevisiae deletion strains, locus YPL241C, strain CIN2, stronger effect = lower value",0.894
same,normalized growth,"S. cerevisiae deletion strains, locus YPL256C, strain CLN2, stronger effect = lower value",1.03
same,normalized growth,"S. cerevisiae deletion strains, locus YPR025C, strain CCL1, stronger effect = lower value",0.982
same,normalized growth,"S. cerevisiae deletion strains, locus YPR106W, strain ISR1, stronger effect = lower value",0.986
same,normalized growth,"S. cerevisiae deletion strains, locus YPR111W, strain DBF20, stronger effect = lower value",0.967
same,normalized growth,"S. cerevisiae deletion strains, locus YPR135W, strain CTF4, stronger effect = lower value",0.711
same,normalized growth,"S. cerevisiae deletion strains, strain NNK1, stronger effect = lower value",0.996
same,normalized growth,"S. cerevisiae deletion strains, strain TSCII, stronger effect = lower value",0.984
same,normalized growth,"S. cerevisiae strains, strain wild type, stronger effect = lower value",0.897 (active)

# From PubChem BioAssay AID1159580 (chemical genetic matrix, 2015)
